From ChEMBL document CHEMBL3988442, “University of Dundee, Small-Polar-MMV Screening Library” (2021)
The campaign covered roughly 69,000 compounds. About 30 (0.04%) showed an effect of 50% or more. Shown is part of a subset that was picked to be rich in strong results.

These compounds were tested against T1, Histidine--tRNA ligase (Trypanosoma cruzi (strain CL Brener)) (UniProt Q4DA54) (assay: Trypanosoma cruzi histidyl tRNA synthetase (Tc-HisRS)). Conditions: 30 µM.
T1 sequence (whole entry): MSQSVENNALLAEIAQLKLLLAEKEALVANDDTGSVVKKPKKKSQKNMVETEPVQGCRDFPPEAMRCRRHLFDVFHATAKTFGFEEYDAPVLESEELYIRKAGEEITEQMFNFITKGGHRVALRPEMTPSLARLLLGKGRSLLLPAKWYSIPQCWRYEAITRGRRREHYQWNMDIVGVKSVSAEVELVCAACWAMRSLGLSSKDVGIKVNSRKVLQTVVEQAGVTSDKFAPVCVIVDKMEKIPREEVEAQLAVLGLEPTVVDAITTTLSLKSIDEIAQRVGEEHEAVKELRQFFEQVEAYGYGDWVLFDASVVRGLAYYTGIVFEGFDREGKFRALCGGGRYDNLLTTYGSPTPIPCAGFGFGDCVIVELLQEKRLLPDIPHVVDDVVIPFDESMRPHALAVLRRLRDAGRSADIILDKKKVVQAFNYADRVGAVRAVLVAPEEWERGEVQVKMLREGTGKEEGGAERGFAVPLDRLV
Format: functional
Set-up: scale not given: direction of the effect not stated beside the values

| SMILES | Percent Effect |
| --- | --- |
| Cc1ccc(C(=O)N2CC[C@@H]3[C@H]2CCC(=O)N3c2ccccc2)o1 | 2.73% |
| CNc1cc(-c2cccc(CN)c2)c2cc[nH]c2n1 | 81.7% |
| Cc1cccnc1CN1CCN(CC(=O)N(C)C)[C@@H]2CS(=O)(=O)C[C@@H]21 | 7.03% |
| CN(C)C(=O)N1CCN(c2ccc3ccc(C(=O)NC4CC4)cn23)CC1 | 36.9% |
| CNc1cc(-c2ccccc2CN)c2cc[nH]c2n1 | 40.2% |
| O=C1CC(c2ccccc2Br)c2sc(N3CCOCC3)nc2N1 (stereo not drawn) | 16.1% |
| CCN1CC[C@@]2(C(=O)N3CCOCC3)CCN(C(=O)C(C)C)CC[C@@H]12 | 4.85% |
| CNC(=O)[C@H]1C[C@@H]2CN(S(=O)(=O)c3cccc(C)c3)C[C@@H]2N1C | 5.88% |
| CC(=O)N1CCO[C@@H]2CN(C(=O)c3ccc4ccccc4c3)CC[C@@H]2C1 | -5.75% |
| CN(C)C(=O)[C@H]1C[C@@H]2CN(S(=O)(=O)c3ccccc3)C[C@H]1O2 | 5.91% |
| COc1cccc(-c2ncc(CN3CC[C@H]4CC[C@@H](C3)N4)s2)c1 | 7.88% |
| O=C(CC1CC1)N[C@@H]1CN(C(=O)c2cccs2)C[C@@H]2CCCO[C@@H]21 | 0% |
| CC(=O)N1CC[C@@H]2O[C@@H](COCC(=O)N3CCCC3)CC[C@@H]21 | 2.63% |
| O=C1CC(c2ccccc2C(F)(F)F)c2sc(N3CCOCC3)nc2N1 (stereo not drawn) | 33.5% |
| CN(C)C(=O)COC[C@H]1CC[C@@H]2[C@@H](CCN2Cc2ccco2)O1 | 7.04% |
| CC(C)NC(=O)[C@H]1C[C@@H]2CN(C(=O)NCc3ccccc3)C[C@H]1O2 | 9.09% |
| O=C(c1ccco1)N1CCO[C@@H]2CN(Cc3nccs3)CC[C@@H]2C1 | 2.21% |
| CCN(CC)CCNC(=O)CCc1c(C)nn(-c2ccccc2Cl)c1C | 0% |
| CNc1nc2c(s1)C(c1c(Cl)cccc1Cl)CC(=O)N2 (stereo not drawn) | 31.5% |
| CCS(=O)(=O)N1Cc2c(Cn3ccnc3)nn(C)c2C1 | 2.67% |
| CCN(CC)CCNC(=O)CCc1c(C)nn(-c2ccc(Cl)cc2)c1C | 2.27% |
| COc1ccc(CNC(=O)Nc2ccc(=O)n(C)c2)cc1 | 76.6% |
| CN(C)CCO[C@H]1CN(C(=O)c2ccc(C#N)cc2)[C@@H]2COC[C@H]12 | 15.7% |
| CN(Cc1cccs1)C1CCC[C@@H]2CN(C(=O)c3cccn3C)C[C@H]12 (stereo partly drawn) | 5.06% |
| Cc1noc([C@@H]2C[C@H]3OCC[C@H]3N(Cc3cc(C)c(C)o3)C2)n1 | 8.87% |
| O=C1C[C@H]2[C@@H](CCN2C(=O)Cc2cccs2)N1Cc1cccnc1 | 0.752% |
| Cn1nc(Cn2ccnc2)c2c1CN(c1nccs1)C2 | 66.7% |

| SMILES | Percent Effect |
| --- | --- |
| CCOc1cccc(C2CC(=O)NCc3nc(N4CCCC4)sc32)c1 (stereo not drawn) | 9.84% |
| O=C(c1cnccn1)N1C[C@@H]2CCN(c3cccnc3)C[C@@H]2C1 | 2.96% |
| CNc1nc2c(s1)C(c1ccccc1Cl)CC(=O)N2 (stereo not drawn) | 17.4% |
| COCCN1C[C@@H]2CN(C(=O)[C@H]3CCCO3)C[C@@H]2C1=O | 0% |
| Fc1cccc(CN2CCC(c3cc4ncccc4cn3)CC2)c1F | 33.9% |
| CN(C)C(=O)[C@@H]1CCO[C@@H]2CCN(Cc3ccccc3)C[C@@H]21 | 5.88% |
| NCC1Cc2cccc(-c3nccc(N4CCC(O)CC4)n3)c2O1 (stereo not drawn) | 20.4% |
| COc1cccn(CC(=O)N2CCCC3(CCCO3)CC2)c1=O (stereo not drawn) | 71.3% |
| Cc1noc(C)c1CN1CCO[C@H]2CN(Cc3ccc(F)cc3)C[C@H]21 | 7.2% |
| Cn1cc(CN2CC[C@H]3OCC[C@@H](C(=O)Nc4cnccn4)[C@@H]3C2)cn1 | -1.22% |
| O=C(CCc1ccccc1)N[C@H]1CC[C@@]2(CCC(=O)N2)CC1 | 9.71% |
| CC(C)c1nc(CNC2CCCN(c3cccnn3)C2)no1 (stereo not drawn) | 50.6% |
| O=C1[C@@H]2CCN(Cc3ccc(F)cc3)C[C@@H]2OCCN1c1cccnc1 | 8.02% |
| O=C(NC1CC1)N1C[C@H]2CN(Cc3cccc(F)c3)C(=O)[C@H]2C1 | 5.88% |
| Cn1cc(NC(=O)NCc2ccoc2)ccc1=O | 72.7% |
| CCN(CC)c1ccc2ccc(C(=O)NC3CC3)cn12 | 36.8% |
| O=S1(=O)CCN(Cc2cccnc2)[C@H]2CCN(c3ncccn3)CC[C@H]21 | 6.95% |
| Cc1ccc(N2CC[C@H]3O[C@H](C(=O)N4CCCCO4)CC[C@H]32)nn1 | -1.11% |
| Cc1nc(CN2C(=O)CC[C@@H]3[C@H]2CCN3C(=O)c2ccno2)cs1 | 8.87% |
| CN(Cc1ccsc1)C(=O)Nc1ccc(=O)n(C)c1 | 13% |
| CO[C@H]1[C@@H]2CC[C@H]1CN(c1nc(C)nc3ccsc13)C2 | -6.52% |
| Cn1cc(NC(=O)NCc2ccsc2)ccc1=O | 72.7% |
| COCCN1CCN(Cc2nccs2)[C@H]2CS(=O)(=O)C[C@H]21 | 4.08% |
| COC[C@H]1CNC(=O)[C@@H]2CCN(Cc3cccc(C)n3)CC[C@H]12 | 3.92% |
| COc1cccn(CC(=O)N2CCCC3(CCCCC3)C2)c1=O | 76.2% |
| Cc1cccc(C(=O)N2C[C@H](NS(C)(=O)=O)[C@@H]3OCCC[C@@H]32)n1 | 12.6% |
